Source: PubChem BioAssay AID504660 (National Center for Advancing Translational Sciences (NCATS), 2011)
Screen size: about 360,000 compounds; about 3,700 (1%) were called active. This excerpt belongs to a sample that is enriched for actives. Values without a mark were called inactive. No stated cut-off is given here; in the data, active means activation above about 30%; inactive means the rest.

The compounds below were run against D(1A) dopamine receptor (Homo sapiens) (UniProt P21728) (assay: Allosteric Agonists of the Human D1 Dopamine Receptor: qHTS). Conditions: HEK293 T-REx D1 cells, calcium flux, agonist mode; at 2 µM; active compounds read high.
D(1A) dopamine receptor (Homo sapiens), sequence (P21728 whole entry, looked up): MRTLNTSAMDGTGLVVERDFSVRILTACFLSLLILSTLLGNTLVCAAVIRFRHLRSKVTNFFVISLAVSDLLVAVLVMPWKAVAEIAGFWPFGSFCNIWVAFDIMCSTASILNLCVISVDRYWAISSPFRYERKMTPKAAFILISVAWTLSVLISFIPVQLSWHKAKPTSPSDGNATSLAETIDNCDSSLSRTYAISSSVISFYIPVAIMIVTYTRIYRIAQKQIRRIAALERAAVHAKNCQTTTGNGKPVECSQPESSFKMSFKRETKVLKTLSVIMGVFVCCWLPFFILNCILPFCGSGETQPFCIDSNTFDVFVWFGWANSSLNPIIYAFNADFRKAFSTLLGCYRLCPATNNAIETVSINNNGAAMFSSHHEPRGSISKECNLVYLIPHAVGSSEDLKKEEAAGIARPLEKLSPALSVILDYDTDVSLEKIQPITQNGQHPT
Source text: NIH Chemical Genomics Center [NCGC] NIH Molecular Libraries Probe Centers Network [MLPCN] MLPCN Grant: NS064831-01 Assay Submitter (PI): David Sibley Dopamine receptors (DARs) are involved in the etiology and/or therapy of a number of neuropsychiatric and endocrine disorders. For instance, all receptor-based antiparkinsonian drugs work via stimulating the D1 DAR subtype whereas all FDA-approved antipsychotic agents are antagonists of this receptor. […] There are three different types of allosteric modulators that we are seeking, two of which will stimulate or augment receptor signaling, allosteric agonists and potentiators, while the third, allosteric antagonists, will attenuate receptor signaling. The present primary screening assay measures compound agonism by tracking calcium flux in a […], inducible Hek293 Trex D1 cell line.
Freshly passaged cells are plated in 1536 well black, clear bottom plates at a density of 4000 cells/well in 3 ul of complete media containing 1x tetracycline inducer. After an overnight incubation at […] in 5% CO2, cells are loaded with 2 ul of the no wash Calcium Assay Kit (ABD Bioquest) and incubated at room temperature for 30 to 90 minutes. Agonist read: A 10 cycle (1 second/cycle) baseline measurement is taken and then the FDSS online 1536 pintool delivers 23 nl of compound library (as well as dopamine controls) to the plate. The plate is measured for kinetically at 1 cycle/sec for 180 seconds and is considered to be the agonist portion of the assay (eg, compounds which activate a positive calcium response during this portion are flagged as potential agonists). Following the 180 second read, 1 ul of either an EC20 (positive modulation assay) or EC80 (negative modulation assay) is delivered by an onboard pipette head. Measurements are taken kinetically for an additional 180 seconds.
Further: 0% is about no effect.

SMILES | activation
Oc1cc2c(cc1CN1CCN(c3ccccc3)CC1)OCO2 | 2.23%
COc1ccc(C(=O)C2CN(C)CC2C(=O)c2ccc(OC)cc2)cc1 (stereo not given) | 4.65%
CCN1CCN(Cc2cc(OC)c3c(c2)OCO3)CC1 | 3.83%
COC(=O)C(c1ccccc1)N1CCCCCC1 (stereo not given) | 40% (active)
COc1ccc(CNCCc2ccc3c(c2)OCO3)c(OC)c1OC | 11.4%
CCN1C(=O)C(=Cc2c(C)n(CC(=O)NCC3CCCO3)c3ccccc23)C(=O)N(CC)C1=S (stereo not given) | 8.52%
CCCCC(=O)N/N=C/c1c(O)n(CC)c(=S)n(CC)c1=O | 71.8% (active)
COc1ccc(N=Cc2c(O)n(C)c(=O)[nH]c2=O)cc1 | 2.19%
CCCCC(=O)N/N=C/c1c(O)n(CCC2=CCCCC2)c(=O)[nH]c1=O | 2.44%
Cc1cccc(Cn2cccc(C(=O)Nc3ccc4c(c3)OCCO4)c2=O)c1 | 5.25%
COC(=O)N1C(c2ccccc2)C1c1ccccc1 (stereo not given) | 6.43%
O=C1C2(Cl)C3(Cl)C4(Cl)C(Cl)(Cl)C5(Cl)C3(Cl)C1(Cl)C5(Cl)C24Cl (stereo not given) | 99.6% (active)
COc1ccccc1N1CCN(C(CNC(=O)Oc2ccccc2)c2cccnc2)CC1 (stereo not given) | 0.177%
CC(=O)c1c(O)n(C2CCCCCC2)c(=O)[nH]c1=O | 2.24%
CN(C)c1nc(N(C)C)nc(N(C#N)CCCl)n1 | 1.85%
COc1ccc(Br)cc1CNCCc1cccc(Cl)c1 | 34.4% (active)
Cc1ccc(NC(=O)N(Cc2ccc3c(c2)OCO3)C2CCN(Cc3ccccc3)CC2)cc1F | 9.83%
NC(=O)Nc1cccc(C(F)(F)F)c1 | 1.22%
CCCCCCCCCCCCn1ccc(=N)cc1 | 52.6% (active)
CCN(CC)c1ccc([N+](=O)[O-])c2cccnc12 | 6.86%
COc1ccc(CNCCc2c[nH]c3ccccc23)cc1OC | 12.6%
Cc1cc2ccccn2c1C(C[N+](=O)[O-])c1c(F)cccc1Cl (stereo not given) | 0.11%
Cc1ccc(-n2c(/C=C/c3cccc(C(F)(F)F)c3)nc3ccccc3c2=O)cc1 | -0.792%
CC(C)c1ccc(O)c(CN2CCN(c3ccccc3)CC2)c1 | 93% (active)
COc1ccc(CN2CCN(c3ccccc3F)CC2)c(OC)c1 | 4.33%
COc1ccc(-c2nn(CCC#N)cc2C(=O)O)cc1 | 2.02%
CC(Cc1ccccc1)NCCC(c1ccccc1)c1ccccc1 (stereo not given) | 19.9%
O=C(c1cc2nc(-c3ccccc3)cc(-c3ccccc3)n2n1)N1CCC2(CC1)OCCO2 | 1.75%
NCC(O)c1ccc(O)cc1 (stereo not given) | 0.942%
CCCCC(=O)N/N=C/c1c(O)n(-c2ccccc2)c(=O)[nH]c1=O | -0.172%
